Assay [1] concerns Proto-oncogene tyrosine-protein kinase receptor Ret (Homo sapiens), P07949 [Y791F]. The note with it: at 1 µM.
The target in assay [2] is Macrophage-stimulating protein receptor (Homo sapiens) (UniProt Q04912). The note with it: at 0.1 µM.
The target is the same in assay [3]. The settings on record: at 1 µM.
Assay [4] concerns the target Proto-oncogene tyrosine-protein kinase ROS (Homo sapiens) (UniProt P08922). The settings on record: at 0.1 µM.
The target is the same in assay [5]. The settings on record: at 1 µM.
Assay [6] concerns the target Proto-oncogene tyrosine-protein kinase Src (Homo sapiens) (UniProt P12931). The note with it: at 0.1 µM.
The target is the same in assay [7]. The note with it: at 1 µM.
Assay [8] concerns the target Tyrosine-protein kinase Srms (Homo sapiens) (UniProt Q9H3Y6). The settings on record: at 0.1 µM.
For assay [9] the target is unchanged. The note with it: at 1 µM.
Assay [10] addresses Tyrosine-protein kinase SYK (Homo sapiens) (UniProt P43405). The note with it: at 0.1 µM.

The results in this text go back to ChEMBL document CHEMBL1961873, “Compounds: GSK PKIS; Assays: Nanosyn kinase panel” (2012).

Values joined by “and” are separate entries in the source; they are usually repeats but may differ in a detail not shown here. Equal values may be shown once.

As usually defined, the inhibition is the change of the read-out against control, counted positive when it falls.

Macrophage-stimulating protein receptor (Homo sapiens), sequence (Q04912 25-304 limits assumed): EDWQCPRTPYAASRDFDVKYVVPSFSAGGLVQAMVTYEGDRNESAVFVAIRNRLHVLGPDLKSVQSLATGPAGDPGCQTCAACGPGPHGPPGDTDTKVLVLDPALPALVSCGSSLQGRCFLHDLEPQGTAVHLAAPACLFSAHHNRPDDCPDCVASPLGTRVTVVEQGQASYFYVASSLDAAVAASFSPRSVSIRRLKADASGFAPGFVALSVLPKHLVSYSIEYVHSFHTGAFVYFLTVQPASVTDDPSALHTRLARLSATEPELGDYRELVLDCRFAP
Macrophage-stimulating protein receptor (Homo sapiens), sequence (Q04912 310-1400 limits assumed): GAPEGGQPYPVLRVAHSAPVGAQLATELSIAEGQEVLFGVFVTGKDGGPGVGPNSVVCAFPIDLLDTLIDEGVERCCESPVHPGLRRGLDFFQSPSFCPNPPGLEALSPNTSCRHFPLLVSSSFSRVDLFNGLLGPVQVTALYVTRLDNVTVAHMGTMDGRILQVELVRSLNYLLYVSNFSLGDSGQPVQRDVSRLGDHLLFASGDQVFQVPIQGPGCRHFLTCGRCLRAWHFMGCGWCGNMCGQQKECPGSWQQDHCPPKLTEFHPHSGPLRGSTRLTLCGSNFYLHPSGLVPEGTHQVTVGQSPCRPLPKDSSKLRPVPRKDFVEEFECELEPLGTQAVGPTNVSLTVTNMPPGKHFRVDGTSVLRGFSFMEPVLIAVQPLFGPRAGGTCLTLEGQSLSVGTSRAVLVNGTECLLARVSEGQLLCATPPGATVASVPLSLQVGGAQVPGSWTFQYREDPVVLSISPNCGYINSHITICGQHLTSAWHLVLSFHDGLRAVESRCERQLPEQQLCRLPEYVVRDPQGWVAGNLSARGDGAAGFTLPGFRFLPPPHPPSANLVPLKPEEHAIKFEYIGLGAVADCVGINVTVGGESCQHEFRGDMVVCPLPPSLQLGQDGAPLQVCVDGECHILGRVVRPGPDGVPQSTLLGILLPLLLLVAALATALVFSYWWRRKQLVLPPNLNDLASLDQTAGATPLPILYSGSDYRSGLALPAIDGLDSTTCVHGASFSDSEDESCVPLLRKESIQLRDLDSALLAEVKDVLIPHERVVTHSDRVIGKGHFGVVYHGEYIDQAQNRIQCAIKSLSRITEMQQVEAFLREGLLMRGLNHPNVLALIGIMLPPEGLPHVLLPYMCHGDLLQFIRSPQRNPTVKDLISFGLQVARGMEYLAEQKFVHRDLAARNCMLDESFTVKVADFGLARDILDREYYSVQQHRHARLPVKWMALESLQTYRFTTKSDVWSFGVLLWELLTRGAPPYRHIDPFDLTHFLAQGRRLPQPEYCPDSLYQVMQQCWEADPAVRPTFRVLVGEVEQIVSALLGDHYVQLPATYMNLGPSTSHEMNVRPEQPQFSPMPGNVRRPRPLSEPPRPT
Proto-oncogene tyrosine-protein kinase Src (Homo sapiens), sequence (P12931 2-536 limits assumed): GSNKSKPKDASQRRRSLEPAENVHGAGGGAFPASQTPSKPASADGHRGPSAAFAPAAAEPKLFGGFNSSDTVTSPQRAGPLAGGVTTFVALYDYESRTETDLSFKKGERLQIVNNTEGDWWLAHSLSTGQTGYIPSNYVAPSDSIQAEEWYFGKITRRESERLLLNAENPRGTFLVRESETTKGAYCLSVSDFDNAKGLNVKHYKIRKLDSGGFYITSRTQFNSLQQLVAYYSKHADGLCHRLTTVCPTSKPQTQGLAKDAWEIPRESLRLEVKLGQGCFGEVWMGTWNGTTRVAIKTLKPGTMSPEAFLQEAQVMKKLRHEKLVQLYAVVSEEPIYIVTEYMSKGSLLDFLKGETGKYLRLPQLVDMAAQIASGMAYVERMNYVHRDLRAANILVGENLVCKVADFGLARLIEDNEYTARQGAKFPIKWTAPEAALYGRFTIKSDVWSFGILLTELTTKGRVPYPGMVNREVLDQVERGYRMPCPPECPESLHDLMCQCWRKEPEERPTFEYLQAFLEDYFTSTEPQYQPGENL
Proto-oncogene tyrosine-protein kinase receptor Ret (Homo sapiens), P07949 [Y791F], sequence (P07949 whole entry Y791F): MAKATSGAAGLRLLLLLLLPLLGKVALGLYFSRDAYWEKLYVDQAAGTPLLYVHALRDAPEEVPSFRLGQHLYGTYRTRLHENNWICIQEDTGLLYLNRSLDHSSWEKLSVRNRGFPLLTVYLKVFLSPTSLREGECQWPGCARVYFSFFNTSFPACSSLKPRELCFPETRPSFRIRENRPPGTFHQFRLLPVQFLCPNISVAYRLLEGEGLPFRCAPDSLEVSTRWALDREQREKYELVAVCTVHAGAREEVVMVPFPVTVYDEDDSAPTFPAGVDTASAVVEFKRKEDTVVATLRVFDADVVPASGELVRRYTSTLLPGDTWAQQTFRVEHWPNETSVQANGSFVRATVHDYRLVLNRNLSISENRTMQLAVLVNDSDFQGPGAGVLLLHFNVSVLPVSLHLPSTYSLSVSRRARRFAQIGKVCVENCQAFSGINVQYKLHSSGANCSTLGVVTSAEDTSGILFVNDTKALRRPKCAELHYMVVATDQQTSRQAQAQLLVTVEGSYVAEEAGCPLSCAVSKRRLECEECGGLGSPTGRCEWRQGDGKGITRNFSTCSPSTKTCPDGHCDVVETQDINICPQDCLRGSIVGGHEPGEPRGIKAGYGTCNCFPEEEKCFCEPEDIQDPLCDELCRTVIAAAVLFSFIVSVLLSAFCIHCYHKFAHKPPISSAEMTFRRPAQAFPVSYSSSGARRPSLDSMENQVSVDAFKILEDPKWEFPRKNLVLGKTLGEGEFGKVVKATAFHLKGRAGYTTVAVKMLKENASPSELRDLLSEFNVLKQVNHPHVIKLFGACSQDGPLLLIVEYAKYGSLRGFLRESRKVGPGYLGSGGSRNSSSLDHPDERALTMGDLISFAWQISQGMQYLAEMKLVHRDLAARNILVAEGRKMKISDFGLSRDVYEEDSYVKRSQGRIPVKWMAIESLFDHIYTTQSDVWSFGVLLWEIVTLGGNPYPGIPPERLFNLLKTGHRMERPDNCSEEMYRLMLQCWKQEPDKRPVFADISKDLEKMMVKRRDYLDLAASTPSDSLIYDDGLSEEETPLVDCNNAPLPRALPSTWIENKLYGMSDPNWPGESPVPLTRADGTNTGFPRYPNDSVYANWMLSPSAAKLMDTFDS
Tyrosine-protein kinase Srms (Homo sapiens), sequence (Q9H3Y6 whole entry): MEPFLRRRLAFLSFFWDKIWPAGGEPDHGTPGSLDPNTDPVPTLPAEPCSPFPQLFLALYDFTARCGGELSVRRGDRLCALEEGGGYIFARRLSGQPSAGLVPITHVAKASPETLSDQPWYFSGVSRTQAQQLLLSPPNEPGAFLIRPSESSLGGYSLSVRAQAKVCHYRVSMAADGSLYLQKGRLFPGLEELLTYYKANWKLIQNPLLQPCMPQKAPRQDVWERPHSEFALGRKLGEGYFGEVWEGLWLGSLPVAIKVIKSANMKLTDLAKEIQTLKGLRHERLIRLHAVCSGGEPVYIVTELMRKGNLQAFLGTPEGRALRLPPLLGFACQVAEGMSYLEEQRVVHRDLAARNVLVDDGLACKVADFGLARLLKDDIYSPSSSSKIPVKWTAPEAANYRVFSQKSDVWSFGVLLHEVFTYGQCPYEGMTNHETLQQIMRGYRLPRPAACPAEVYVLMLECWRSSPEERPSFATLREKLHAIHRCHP

For the compound `COc1c(C(N)=O)cc(-c2ccc(Cl)cc2)cc1-c1ccc(S(N)(=O)=O)cc1`, the inhibition in assay [1] is 7.43%; in [2], 6.88%; in assay [3], 6.97%; in [4], 12.2%; in assay [5], 14.6%; in [6] it was 10.9%. Besides, the inhibition in assay [7] was 14.6%; in assay [8], -1.8%; in assay [9], -2.15%; in assay [10] it was 1.78%.

As for `c1ccc(-c2n[nH]cc2-c2ccnc(-c3ccc(OCCn4ccnc4)cc3)c2)nc1`, the inhibition in [1] was 19.1%; in assay [2], 3.8%; in assay [3], 3.01%; in [4], 3.08%; in [5] it was 10.7%; in assay [6], -2.63%. Besides, the inhibition in assay [7] is 8.69%; in [8], 0.16%; in assay [9] it was 3.94%; in assay [10], -0.7%.

On to `O=C(Nc1n[nH]c2nnc(-c3cccnc3)cc12)C1CC1`, for which the inhibition in assay [1] was 3.64%; in assay [2], -2.07%; in assay [3] it was -3.95%; in assay [4], -0.02%; in assay [5], 1.38%; in assay [6] it was 0.98%. Besides, the inhibition in assay [7] was found to be 2.5%; in [8], 2.39%; in assay [9], 0.54%; in assay [10] it was 1.35%.

`CCCNc1cccc(-n2ncc3c(N/N=C/c4ccncc4)ncnc32)c1`: the inhibition turned out to be 65.2% in assay [1]; 11.7% in assay [2]; 57.9% in assay [3]; 6.09% in assay [4]; 33.4% in assay [5]; 19.5% in assay [6]. Also, the inhibition amounted to 81.8% in assay [7], 4.26% in assay [8], 7.86% in assay [9] and 3.8% in assay [10].

With `Nc1nccc(-c2c(-c3ccc(F)cc3)ncn2C2CCNCC2)n1`, the inhibition is 18.1% and 7.68% in [1]; 7.21% in assay [2]; -1.75% and 1.85% in [3]; 1.07% and 4.79% in assay [4]; 8.31% and 7.82% in [5]; -4.6% and -5.2% in assay [6]. Besides, the inhibition in [7] was 0.47% and 5.61%; in [8] it was -1% and 0.6%; in assay [9], 1.09% and -0.34%; in assay [10] it was 0.33% and 1.19%.

`O=C(O[C@H]1CN[C@H](C#Cc2cc3ncnc(Nc4ccc(OCc5cccc(F)c5)c(Cl)c4)c3s2)C1)N1CCOCC1`: the inhibition in assay [1] is 7.29%; in [2], 1.25%; in assay [3], 12.9%; in assay [4], 6.55%; in assay [5], 8.8%; in [6], -0.25%. The inhibition was 11.3% in [7], -2.71% in assay [8], -2.76% in assay [9] and -7% in assay [10].

Consider `COc1cc(Nc2ncc(-c3ccccc3)o2)cc(OC)c1`, for which the inhibition in [1] was 13.2%; in assay [2], 4.66%; in assay [3], -0.05%; in assay [4] it was 3.98%; in assay [5], 11.9%; in assay [6], 14.9%. The inhibition in [7] was 49.7%; in assay [8], 2.58%; in assay [9], 3.5%; in assay [10], -2.45%.

As to `CC1(C)CC(n2cnc(-c3ccc(F)cc3)c2-c2ccnc(N)n2)CC(C)(C)N1`, the inhibition in assay [1] was 1.67%; in [2], 2.97%; in [3], 5.62%; in assay [4], 5.01%; in assay [5], 7.73%; in assay [6], -1.43%. The inhibition in [7] was 5.26%; in assay [8], 0.52%; in [9], -1.76%; in assay [10], -1.03%.

With `CS(=O)(=O)Nc1ccc(-c2cc(-c3ccccc3)cc(C(N)=O)c2N)cc1`, the inhibition was 3.96% in assay [1]; -0.02% in assay [2]; -1.34% in assay [3]; 4.8% in assay [4]; 6.51% in assay [5]; 2.73% in assay [6]. Further, the inhibition in [7] is 4.51%; in [8], -2.19%; in assay [9], -2.04%; in assay [10], -0.83%.

For the compound `CS(=O)(=O)Nc1ccc(-c2ccc3c(NC(=O)C4CC4)n[nH]c3c2)cc1`, the inhibition in assay [1] was 6.93%; in assay [2] it was 1.04%; in assay [3], 7.91%; in [4], 11.3%; in assay [5], 11.7%; in assay [6] it was -4.32%. Further, the inhibition in assay [7] is 8.03%; in assay [8], -0.44%; in assay [9] it was 0.5%; in assay [10] it was -4.62%.

Regarding `COC(=O)Nc1nc2cc(Oc3ccc(NC(=O)Nc4ccccc4)cc3)ccc2[nH]1`, the inhibition was 25.8% in assay [1]; 7.21% in [2]; 8.17% in assay [3]; 2.15% in assay [4]; 2.86% in assay [5]; 5.93% in assay [6]. For the same compound, the inhibition was 7.76% in assay [7], 0.48% in assay [8], -1.09% in assay [9] and -5.19% in [10].

On to `Cc1cc(O)cc(C)c1/C=C/c1cncc(C(=O)OC(C)(C)C)c1`, for which the inhibition in [1] was 12.1%; in [2], 8.51%; in assay [3] it was 8.66%; in assay [4], 6.94%; in assay [5], 10.4%; in assay [6] it was 14.1%. Also, the inhibition in [7] is 58.6%; in [8], 10.2%; in [9], 43.4%; in [10], -0.49%.

As to `Cc1ccc(-c2cc3c(NC(=O)C4CC4)ncnc3o2)cc1`, the inhibition in assay [1] was 12.9%; in [2], -0.25%; in assay [3], 11.4%; in assay [4], 11.1%; in [5], 16.3%; in assay [6] it was 1.85%. Further, the inhibition is 24.4% in assay [7], -1.85% in [8], -5.36% in assay [9] and -5.27% in assay [10].

For the compound `NS(=O)(=O)c1ccc(N/N=C2\C(=O)Nc3cccc(CCc4ccncc4)c32)cc1`, the inhibition is 29.1% in assay [1]; -0.73% in assay [2]; 5.76% in [3]; 3% in assay [4]; 9.09% in assay [5]; 3.83% in assay [6]. Further, the inhibition worked out at 9.5% in assay [7], 1.9% in assay [8], 1.2% in [9] and 0.03% in assay [10].

For `Cc1cc(O)cc(C)c1/C=C/c1cncc(C(N)=O)c1`, the inhibition turned out to be 8.63% in [1]; 1.41% in assay [2]; 4.46% in [3]; 4.48% in [4]; 6.31% in assay [5]; 5.55% in [6]. Besides, the inhibition was 54.2% in assay [7], 5.08% in assay [8], 31.6% in assay [9] and -0.5% in assay [10].
